Consider 31 compounds from PubChem BioAssay AID588331 (National Center for Advancing Translational Sciences (NCATS), 2011).

Molecules are shown by their SMILES. Results filed as inconclusive are left out. Calls of active or inactive are those of the source. Calls come from the whole dose curve; as a rule, active = well fitted inhibition curve with a large enough effect; inconclusive = small, poorly fitted or top-dose-only effect; inactive = flat fitted curve, though single readings scatter.

For this test, the system named is Trypanosoma brucei 6-phosphofructokinase (PFK). In words: Confirmatory Assay to Find Inhibitors of T. brucei phosphofructokinase: High F6P. The note with it: Kinase-Glo luminescence; series mostly up to 57.5 µM; activity change, negative = inhibition: at the top concentration. The text has this:
Various species of the protozoan family Trypanosomatidae are responsible for a range of serious human diseases in tropical and subtropical areas of the world. […] Many of the disorders caused by trypanosomatids are fatal if left untreated, but most currently used drugs are inefficient and toxic. […] Oxidative metabolism involving the mitochondrial tricarboxylic acid cycle and oxidative phosphorylation are repressed in these parasites, and recent RNA interference (RNAi) experiments have shown that even partial depletion of certain individual glycolytic enzymes can lead to the death of cultured parasites. One such glycolytic enzyme, phosphofructokinase (PFK), catalyzes the formation of fructose-1,6-bisphosphate (F1,6BP) and ADP from fructose-6-phosphate (F6P) and ATP, and in many metabolic circumstances makes an important contribution to the control of flux through the glycolytic pathway. As a specific glycolytic target, PFK is particularly attractive as it catalyzes the first irreversible step in glycolysis, and structural and kinetic studies have shown very substantial and essential differences from corresponding host enzymes, allowing for the discovery of parasite-selective inhibitors. A luminescent secondary assay was also performed that used luciferase-based nucleotide detection (ADP-Glo, Promega) similar to the qHTS, but that alternatively used saturating concentrations (10x Km concentrations) of ATP or F6P to determine if inhibitor potencies were shifted due to particular substrate competition. […] NIH Molecular Libraries Probe Production Network [MLPCN] NIH Chemical Genomics Center [NCGC] Grant: 1 R03 MH092153-01 PI Name: Malcolm Walkinshaw, University of Edinburgh
Substrate buffer was dispensed into white, solid 1536-well plates at 3 uL/well in 0.1M triethanolamine (TEA) buffer, pH 8.0, containing final concentrations of 5 mM MgCl2 and 0.01% Tween20. Standard substrate buffer contained 0.5 mM fructose-6-phosphate (F6P) and 0.1 mM ATP, high ATP substrate buffer contained 0.5 mM fructose-6-phosphate (F6P) and 1mM ATP, high F6P substrate buffer contained 5mM fructose-6-phosphate (F6P) and 0.1 mM ATP, and high ATP/F6P buffer contained 5 mM fructose-6-phosphate (F6P) and 1 mM ATP. Then, 23 nl of compounds or DMSO were delivered to each well using a pin tool. One uL of T. brucei PFK (0.1 M TEA, 0.01% Tween20, 0.1% bovine serum albumin (BSA) and 1.25 nM PFK, final concentrations) was then dispensed, and plates were incubated at room temperature for 45 min. The luminescent detection reagent, Kinase-Glo Plus (Promega), was then added at 2ul/well and incubated for ten minutes at room temperature. The plates were measured on a ViewLux plate reader for luminescent signal using a clear filter with a one second exposure. The %Activity was determined from the corrected luminescence values. 1x (1.25nM) and 0x PFK enzyme controls (untreated) were included to normalize %Activity of identified inhibitors; 0x enzyme values corresponded to 100%Activity (full inhibition), while 1x PFK enzyme values were used to normalize 0% Activity (no inhibition).
For orientation: Kinase-Glo measures the ATP left after a reaction by luminescence.
In the case of `Cc1cc(NS(=O)(=O)Cc2ccc(NC(=O)Cc3ccc(Cl)c(Cl)c3)cc2)no1`, the Potency was 16.3 µM (active).

With `Cc1cc(NS(=O)(=O)c2ccc(NC(=O)C(C)(C)c3ccc(Cl)c(Cl)c3)cc2)no1`, the “activity change, negative = inhibition” value is -0.0491% (inactive).

As for `O=C(Cc1ccc(Cl)c(Cl)c1)Nc1ccc(S(=O)(=O)Nc2ccc(C(=O)O)cc2)cc1`, the Potency is 4.11 µM (active).

With `Cc1cc(NS(=O)(=O)CCNC(=O)Cc2ccc(Cl)c(Cl)c2)no1`, the “activity change, negative = inhibition” value was 4.19% (inactive).

Turning to `COc1ccc(CC(=O)Nc2ccc(S(=O)(=O)Nc3cc(C)on3)cc2)cc1OC`, the “activity change, negative = inhibition” value is 4.52% (inactive).

For `Cc1cc(NS(=O)(=O)c2ccc(NC(=O)c3ccc(Cl)c(Cl)c3)cc2)no1`, the “activity change, negative = inhibition” value is -3.99% (inactive).

Take `Cc1cc(NS(=O)(=O)c2ccc(NS(=O)(=O)Cc3ccc(Cl)c(Cl)c3)cc2)no1`: the “activity change, negative = inhibition” value is 7.09% (inactive).

For the compound `Cc1cc(NC(=O)c2csc(NC(=O)Cc3ccc(Cl)c(Cl)c3)n2)no1`, the “activity change, negative = inhibition” value was 2.82% (inactive).

Turning to `Cc1cc(NS(=O)(=O)c2ccc(NC(=O)Cc3ccc(Cl)c(Cl)c3)cc2)no1`, the Potency is 3.66 µM (active).

For `Cc1cc(NS(=O)(=O)c2ccc(C(=O)NCc3ccc(Cl)c(Cl)c3)cc2)no1`, the Potency is 25.9 µM (active).

`Cc1cc(N(C)S(=O)(=O)c2ccc(NC(=O)Cc3ccc(Cl)c(Cl)c3)cc2)no1`: the Potency was 16.3 µM (active).

With `Cc1cc(NS(=O)(=O)c2ccc(NC(=O)Cc3ccccc3)cc2)no1`, the “activity change, negative = inhibition” value is -9.12% (inactive).

On to `COc1ccc(CC(=O)Nc2ccc(S(=O)(=O)Nc3cc(C)on3)cc2)cc1C`, for which the “activity change, negative = inhibition” value was 1.36% (inactive).

On to `Cc1cc(NS(=O)(=O)c2ccc(NC(=O)Cc3ccc(Cl)c(Cl)c3)cc2)n(C)n1`, for which the Potency was 13 µM (active).

For the compound `Cc1cc(NS(=O)(=O)c2ccc(NC(=O)Cc3ccc(C)c(C)c3)cc2)no1`, the “activity change, negative = inhibition” value is -3.32% (inactive).

Take `Cc1cc(NS(=O)(=O)c2ccc(N(C)C(=O)Cc3ccc(Cl)c(Cl)c3)cc2)no1`: the Potency was 10.3 µM (active).

As to `CCOC(=O)c1cccc(NS(=O)(=O)c2ccc(NC(=O)Cc3ccc(Cl)c(Cl)c3)cc2)c1`, the “activity change, negative = inhibition” value is 6.32% (inactive).

Take `O=C(Cc1ccc(Cl)c(Cl)c1)Nc1ccc(S(=O)(=O)Nc2cccc(O)c2)cc1`: the Potency was 14.6 µM (active).

As to `Cc1cc(NS(=O)(=O)c2ccc(NC(=O)Cc3ccc(Cl)c(F)c3)cc2)no1`, the Potency is 8.19 µM (active).

Regarding `Cc1cc(NS(=O)(=O)c2ccc(NC(=O)Cc3ccc(Cl)c(C(F)(F)F)c3)cc2)no1`, the Potency is 5.8 µM (active).

Consider `O=C(Cc1ccc(Cl)c(Cl)c1)Nc1ccc(S(=O)(=O)Nc2cccc(C(=O)O)c2)cc1`, for which the Potency was 4.61 µM (active).

Regarding `Cc1cc(NS(=O)(=O)c2ccc(NC(=O)Cc3ccc(Cl)cc3)cc2)no1`, the Potency is 20.6 µM (active).

As to `O=C(Cc1ccc(Cl)c(Cl)c1)Nc1ccc(S(=O)(=O)Nc2ccn[nH]2)cc1`, the Potency is 5.8 µM (active).

As to `Cc1cc(N[S+](=O)([O-])c2ccc3cc(NC(=O)Cc4ccc(Cl)c(Cl)c4)ccc3c2)no1`, the Potency was 36.6 µM (active).

Turning to `Cc1cc(NS(=O)(=O)c2ccc(NC(=O)Cc3ccc(Cl)c(Cl)c3)cc2)on1`, the Potency was 3.26 µM (active).

On to `O=C(Cc1ccc(Cl)c(Cl)c1)Nc1ccc(S(=O)(=O)O)cc1`, for which the Potency is 5.17 µM (active).

Consider `Cc1cc(NC(=O)c2ccc(NC(=O)Cc3ccc(Cl)c(Cl)c3)cc2)no1`, for which the “activity change, negative = inhibition” value is 3.41% (inactive).

For the compound `O=C(Cc1ccc(Cl)c(Cl)c1)Nc1ccc(S(=O)(=O)Nc2cncnc2)cc1`, the Potency was 9.19 µM (active).

For the compound `Cc1cc(NS(=O)(=O)C2CCN(C(=O)Cc3ccc(Cl)c(Cl)c3)CC2)no1`, the “activity change, negative = inhibition” value was -0.566% (inactive).

For `Cc1cc(N[S+](=O)([O-])c2ccc(NC(=O)Cc3ccc(Cl)nc3)cc2)no1`, the “activity change, negative = inhibition” value is -2.67% (inactive).

For the compound `O=C(Cc1ccc(Cl)c(Cl)c1)Nc1ccc(S(=O)(=O)Nc2ccon2)cc1`, the Potency was 2.06 µM (active).
